Granule exo inh = LAMP-1 surface exposure blockers, TALL-104 cells – cell-based, flow cytometry, MLPCN library, primary screen; TALL-104 LAMP-1 surface exposure; cells stimulated with thapsigargin and PMA; 360,000 tested, 0.66% active; AID 651702, 2012; inhibition, % at 10 µM;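 active = inhibition above about 55%, limit read from the data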
TLR9-MyD88 block = inhibitors of TLR9-MyD88 association in cells, primary screen, cell-based, CHO, BLA complementation, fluorescence; Toll-like receptor 9 (Homo sapiens) + Myeloid differentiation primary response protein …; CCF4 FRET ratio; inhibition, % at 4.98 µM; 340,000 tested, 0.21% active; AID 504734, 2011;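 active = inhibition above the mean over all tested compounds plus 3 SD, cut at about 21% in these data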;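 also: 0% = DMSO only wells and 100% = clavulanate BLA inhibitor control wells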
TLR4-MyD88 BLA = inhibitors of TLR4-MyD88 association in cells, primary screen, cell-based, HeLa CL3-4, BLA complementation, FRET ratio; HeLa CL3-4 TLR4/MyD88 BLA complementation; Toll-like receptor 4 (Homo sapiens) + Myeloid differentiation primary response protein …; AID 861, 2007; inhibition, % at 8.4 µM; 200,000 tested, 0.18% active; in the data active = inhibition above about 25%;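 also: 0% = vehicle and 100% = reference inhibitor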
NOD2-RIPK2 inh = NOD2-RIPK2 binding disruptors in cells, primary screen, fluorescence, CHO cells, BLA complementation; Receptor-interacting serine/threonine-protein kinase 2 (Homo sapiens), O43353; CCF4 ratio; inhibition, % at 4.98 µM; 360,000 tested, 0.38% active; in the data active = inhibition above about 21%;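 also: 0% = vehicle only and 100% = reference blocker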
PRMT1 inh = PRMT1 methyltransferase inhibitors, primary screen, biochemical, fluorescence polarization; recombinant PRMT1, activity-based probe fluorescence polarization; inhibition, % at 2.79 µM; 370,000 tested, 1.3% active; Protein arginine N-methyltransferase 1 (Homo sapiens), Q99873; AID 652257, 2013;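 active = inhibition above about 21% made by adding two undisclosed values, limit read from the data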
Target sequence (Q99873 whole entry, looked up): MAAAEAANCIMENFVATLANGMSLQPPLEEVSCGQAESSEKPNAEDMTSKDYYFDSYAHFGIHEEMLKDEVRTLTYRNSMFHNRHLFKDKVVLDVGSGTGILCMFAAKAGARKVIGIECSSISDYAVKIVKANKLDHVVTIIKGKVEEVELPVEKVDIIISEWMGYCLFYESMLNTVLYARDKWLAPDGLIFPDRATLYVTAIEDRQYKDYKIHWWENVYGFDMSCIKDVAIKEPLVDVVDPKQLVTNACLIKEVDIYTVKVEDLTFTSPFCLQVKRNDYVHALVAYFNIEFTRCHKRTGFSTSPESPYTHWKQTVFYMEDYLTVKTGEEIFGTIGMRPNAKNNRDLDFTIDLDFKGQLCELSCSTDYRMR
ABHD5 PLIN5 PPI = ABHD5-PLIN5 interaction inhibitors, primary screen, cell lysate, split luciferase complementation, luminescence. Perilipin-5 (Homo sapiens) + 1-acylglycerol-3-phosphate O-acyltransferase ABHD5 (Homo …. 360,000 tested, 0.78% active. Split G. princeps luciferase complementation, 4 h. inhibition, % at 4 µM;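 active = inhibition above the mean inhibition across every tested compound plus 3 SD, cut at about 22% in these data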;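 also: 0% = DMSO only wells and the 100% control is not disclosed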
PRMT1 confirm = PRMT1 methyltransferase inhibitors, confirmation, biochemical, fluorescence polarization, triplicate; 3,300 tested, 42% active; shares compounds with PRMT1 inh; inhibition, % at 2.79 µM; recombinant His-PRMT1, activity-based probe fluorescence polarization;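 active = mean inhibition across replicates above the hit cutoff derived for the earlier primary screen, cut at about 22% in these data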
* hit, by the source's call; ? = inconclusive; nt = no result shown. Most compounds without a hit are left out; they make up all but 2.6% or so of the library.

SMILES	Granule exo inh	TLR9-MyD88 block	TLR4-MyD88 BLA	NOD2-RIPK2 inh	PRMT1 inh	ABHD5 PLIN5 PPI	PRMT1 confirm
CCN1CCC2(CC1)Oc1c(OC)cccc1C1CC(c3cccnc3)=NN12 (stereo not given)	8	nt	nt	-4	0	2	nt
COc1cc2c(cc1OC)C(C)N(C(=S)NC(=O)c1ccccc1)CC2 (stereo not given)	9	1	-2	-4	1	1	nt
Nc1ccc2c(S(=O)(=O)O)cccc2c1S(=O)(=O)O	-3	-2	nt	-7	14	-29	nt
O=C(CSC1=NCCS1)Nc1ccc(S(=O)(=O)N2CCCCCC2)cc1	-3	11	9	3	38*	-24	52*
COc1ccc(C(CCN2CCOCC2)c2c(O)cc(OC)cc2OC)cc1 (stereo not given)	-1	-5	nt	-6	5	3	nt
COC(=O)[C@@]1(C)[C@H]2C(=O)N(Cc3ccccc3)C(=O)[C@H]2[C@H]2CN=C(SCc3ccccc3)N21	-4	-6	nt	8	0	-4	nt
O=C(CCN1C(=O)c2ccccc2C1=O)Oc1ccc2ccccc2c1	-1	-8	1	-11	-3	-2	nt
NC(=O)c1sc2nc(N3CCOCC3)c3c(c2c1N)CCCC3	6	1	9	-9	26*	-3	16
CCn1nc(NS(=O)(=O)c2ccc(NC(C)=O)cc2)c2cc3cc(C)ccc3nc21	6	-1	nt	-5	2	-6	nt
Cc1cccc(C)c1NC(=O)CSCC(=O)O	-2	-6	1	-1	3	-2	nt
O=C(Nn1c(O)c(C=C2N=c3ccccc3=N2)sc1=S)c1ccccc1Cl	35	8	-9	3	37*	8	2
CC1=C(C(=O)Nc2ccccc2)C2(CCCCC2)C(C#N)=C(S)N1	2	0	1	-9	26*	-20	25*
O=C(CCCN1C(=O)/C(=C/c2ccco2)SC1=S)Nc1ccccc1C(=O)O	-1	-5	nt	-6	55*	4	29*
CC(C)n1c(CNC(=O)c2ccccc2F)nnc1SCC(=O)NC1CCCCC1	-2	-2	nt	10	33*	-2	0
Cc1cccc2sc(=S)[nH]c12	-13	nt	nt	-11	28*	-5	16
C=C[C@@H]1c2cc(C)ccc2N(S(=O)(=O)c2ccc(C)cc2)[C@H](c2ccccc2)C1(C#N)S(=O)(=O)c1ccccc1 (stereo not given in full)	-3	-7	nt	-2	0	-9	nt
Cc1cc(C)c(N2C(=O)CC(Sc3ccccc3N)C2=O)c(C)c1 (stereo not given)	9	-2	nt	6	34*	6	19
CCc1cc2c(=O)nc3n(c2s1)Cc1ccccc1/C3=C(/O)c1cccc([N+](=O)[O-])c1	1	14	1	0	nt	3	nt
CN(C)CCN(C)Cc1c2ccccc2c(CN(C)CCN(C)C)c2ccccc12	?	5	nt	8	31*	9	8
COc1cccc(NC(=O)CCC(=O)Nc2ccc3nc(N4CCOCC4)cc(C)c3c2)c1	11	6	nt	-10	-5	4	nt
c1cc(SSc2ccncc2)ccn1	22	9	nt	5	87*	-18	83*
COc1ccc2cc(C(=O)CS(=O)(=O)c3ccc(Cl)cc3)c(=O)oc2c1	nt	nt	nt	nt	0	nt	nt
N#Cc1c(N)[nH]c(=S)c(C#N)c1-c1ccccc1	2	0	-16	3	38*	-7	14
Cc1oc(-c2ccc(Cl)cc2)nc1CS(=O)CC(=O)NCCCN1CCCC(C)C1 (stereo not given)	52	17	nt	1	-3	-1	nt
O=C1/C(=C\c2ccco2)SC(=S)N1Cc1ccccc1	-2	3	6	-1	19	-8	nt

Screening results deposited in PubChem by several laboratories.
